Test results: PubChem BioAssay (NCATS)
Where “and” joins values, the source holds several entries; their conditions need not be identical. Equal entries are not always repeated. Inconclusive results are not listed. Calls of active or inactive are those of the source. Unless noted, calls come from the whole dose curve; as a rule, active = well fitted curve in either direction with a large enough effect (not every such curve was filed as active); inconclusive = small, poorly fitted or top-dose-only effect, or another doubt; inactive = flat fitted curve, though single readings scatter.

Assays:
[1] = AP1 Signaling Pathway (AID 357); details: ME-180 AP-1-bla reporter, EGF-induced, beta-lactamase ratio, 5 h;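 note: ME-180 reporter cells stimulated with EGF at its EC50 level; % is set by controls: 0 for no effect and ±100 for the full control effect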
How it was run: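 AP-1-bla ME-180 cells, Opti-MEM + 0.5% dialyzed FBS, plated overnight 37 °C. Cpd titration + EC50 EGF, 5 h 37 °C. CCF4 2.5 h RT; ex 405, em 460/530 ratio → %activity, AC50.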

[2] = biological target: Cytochrome P450 1A2 (Homo sapiens) (UniProt P05177); assay: p450-cyp1a2 (AID 410; calls by dose curve; note: potency is the fitted concentration of half-maximal effect;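 for activity change, negative = inhibition: -100% = full effect of reference inhibitor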); details: recombinant CYP1A2, luciferin-ME demethylation, luminescence; series mostly up to 57 µM
How it was run: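 Inhibition was calculated relative to 57 uM furafylline (full inhibition). The reaction used human CYP1A2 at 20nM with Luciferin-ME at its Km, 100uM, driven by an NADPH-regenerating system for 60 min at room temperature.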

[3] = NFAT Signaling Pathway (AID 444); details: Jurkat NFAT-bla M1, carbachol, beta-lactamase ratio, 5 h;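 note: carbachol stimulus at about its EC50 of 1 µM final; % is set by controls: 0 for no effect and ±100 for the full control effect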
How it was run: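 Read-out: CCF4 FRET ratio (460 nm/530 nm) after 1 h RT dye loading, used for %activity and AC50 from titration series. Cells: Jurkat NFAT-β-lactamase/M1 line, treated with compound plus 1 uM carbachol for 5 h, 37 °C.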

[4] = Stat Signaling Pathway (AID 446); details: ME-180 (cervical carcinoma) SIE beta-lactamase reporter, IL-6 stimulated, 5 h;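 note: ME-180 cervical cancer cells given 40 pM IL-6 alongside compound; SIE-controlled beta-lactamase reporter measured as 460/530 nm FRET emission ratio; % is set by controls: 0 for no effect and ±100 for the full control effect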
How it was run: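 IL-6/STAT signaling read in ME-180 cells via an SIE beta-lactamase reporter. Stimulus was 40 pM IL-6 (its AC50) for 5 hrs, so both activation and inhibition register.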

[5] = biological target: Glucocorticoid receptor (Homo sapiens) (UniProt P04150); assay: GR-GFP Redistribution (AID 450;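 active = compounds whose dose series gives a full or clear partial fitted curve of increased nuclear translocation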; note: potency is the fitted concentration of half-maximal effect); details: U2OS GR-GFP nuclear translocation, laser cytometry, 2 h
[6] = biological target: Glucocorticoid receptor (Homo sapiens) (UniProt P04150); assay: GR-EFC Redistribution (AID 451; calls by dose curve; note: potency is the fitted concentration of half-maximal effect); details: CHO-K1 GR-EFC translocation, beta-gal luminescence, 2 h
How it was run: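 Translocation of GR-ED fusion to nuclear EA restores b-gal, read by luminescence after 1 h room-temperature detection. Engineered CHO-K1 biosensor cells, 1,000/well, exposed 2 h at 37 C to titrations up to 46 uM final.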

[7] = biological target: Mitogen-activated protein kinase 10 (Mus musculus) (UniProt Q61831); assay: JNK3 AlphaScreen Assay (AID 530); details: JNK3 lysate, c-Jun phosphorylation; series mostly up to 57.1 µM;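 note: kinase came from lysate of stimulated human HepG2 cells; signal reports phosphorylation of biotinylated GST-cJun 1-79 at Ser73 with 10 µM ATP; % is set by controls: 0 for no effect and ±100 for the full control effect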
How it was run: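 Room-temperature AlphaScreen kinase assay; pre-activated HepG2 lysate as JNK3 source, biotin-GST-cJun(1-79) substrate, 10 uM ATP, compound 15 min preincubation.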

[8] = biological target: 3',5'-cyclic-AMP phosphodiesterase 4B (Homo sapiens) (UniProt Q07343); assay: qHTS Assay for Inhibitors of PDE-IV (AID 607; active = well fitted activation curve with a large enough effect in the main read-out, with a control signal flat, not every such curve was filed as active; note: % of control where 0% means no effect); details: HEK293 ACTOne CNG channel cells, membrane potential fluorescence; series mostly up to 22.9 µM
How it was run: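 Live HEK293 cells with a modified cyclic nucleotide-gated (CNG) channel report intracellular cAMP via membrane-potential dye fluorescence (ex 535/em 590 nm). Endogenous PDE-IV was targeted. Compounds were tested at up to 22.9 uM final; RO 20-1724 100 uM served as control.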

[9] = biological target: Guanine nucleotide-binding protein G(i) subunit alpha-1 (Homo sapiens) (UniProt P63096); assay: qHTS Assay for Inhibitors of RGS12 GoLoco Motif Activity (Green Fluorophore) (AID 879; active = well fitted curve in the direction sought with a large enough effect; an effect the other way counts as inactive or inconclusive;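 note: 0% = labeled peptide with Gαi1 and full inhibition = labeled peptide alone without protein; negative values mean loss of peptide binding seen as reduced polarization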); details: Galphai1/FITC-RGS12 GoLoco peptide, fluorescence polarization; series mostly up to 57.1 µM
How it was run: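 Fluorescence polarization assay: 50 nM Gαi1 with 10 nM FITC-labeled RGS12 GoLoco peptide in 10 mM Tris pH 7.5, 150 mM NaCl, 0.1 mM GDP, 0.05% NP40, 10 min at room temperature with compound.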

[10] = biological target: Cytochrome P450 3A4 (Homo sapiens) (UniProt P08684); assay: qHTS Assay for Activators of Cytochrome P450 3A4 (AID 885; active = well fitted curve in the direction sought with a large enough effect; an effect the other way counts as inactive or inconclusive; note: nearly all actives have a fitted effect of over 65% in size); details: recombinant CYP3A4, Luciferin-PPXE luminescence, 60 min; series mostly up to 57.1 µM
How it was run: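 Quantitative HTS format: compounds preincubated with 20nM human CYP3A4 and Luciferin-PPXE substrate at KM, reaction started by NADPH regeneration, stopped after 60 min, luciferase luminescence read 20 min later.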

[11] = biological target: Pyruvate kinase (Leishmania mexicana) (UniProt Q27686); assay: qHTS Validation Assay for Inhibitors of Leishmania Mexicana Pyruvate Kinase (AID 945; active = well fitted curve in the direction sought with a large enough effect; an effect the other way counts as inactive or inconclusive;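 note: 0% = DMSO only neutral control wells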); details: purified L. mexicana pyruvate kinase, enzyme activity, E451W mutant enzyme; series mostly up to 57.5 µM
How it was run: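 Eight-point qHTS titrations; enzyme 0.2 nM LmPYK (E451W mutant); substrates 0.5 mM PEP, 0.1 mM ADP; 7 mM MgCl2; 1 h room temperature; PKLight luminescence normalized to neutral control.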

[12] = biological target: Alpha-galactosidase A (Homo sapiens) (UniProt P06280); assay: Counterscreen for Glucocerebrosidase Inhibitors: qHTS Assay for Human alpha-Galactosidase at pH 4.5 (AID 992; active = well fitted curve in the direction sought with a large enough effect; an effect the other way counts as inactive or inconclusive; note: 0% is about no effect); details: purified enzyme, fluorogenic substrate; series mostly up to 76.9 µM
How it was run: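 Read-out is 4-methylumbelliferone fluorescence (365 nm excitation, 440 nm emission) after a pH 10 NaOH/glycine stop. Reactions held 2 nM enzyme and 80 uM substrate at pH 4.5 for 20 min at room temperature.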

[13] = biological target: alpha-glucosidase (Oryza sativa, rice) (UniProt Q653V4); assay: Counterscreen for Glucocerebrosidase Inhibitors: qHTS Assay for Rice alpha-Glucosidase at pH 5.0 (AID 997; active = well fitted curve in the direction sought with a large enough effect; an effect the other way counts as inactive or inconclusive;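 note: 0% = full activity with enzyme and -100% = basal without enzyme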); details: rice alpha-glucosidase enzyme activity; series mostly up to 76.9 µM
How it was run: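 Rice alpha-glucosidase (4 nM final) with 400 uM 4-methylumbelliferyl-alpha-D-glucopyranoside in citrate buffer pH 5.0, 20 min at room temperature, stopped at pH 10; fluorescence 365/440 nm, compounds 0.7 nM–77 uM, AC50 from Hill fits.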

[14] = qHTS Assay for Lipid Storage Modulators (AID 1519; calls by dose curve); details: Drosophila S3 cells, BODIPY lipid droplet/cell ratio, laser cytometry, cells loaded with oleic acid; for activity change, negative = inhibition: at 25.7 µM (top of the series)
How it was run: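 Cells seeded at 5,000 per well were treated with compounds over a concentration series and loaded with oleic acid (400 uM, as added). Lipid droplet fluorescence (488 nm excitation, 500-530 nm channel) was read by laser-scanning cytometry and normalized to 20 uM Triacsin C.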

[15] = biological target: Ubiquitin carboxyl-terminal hydrolase 1 (Homo sapiens) (UniProt O94782); assay: Inhibitors of USP1/UAF1: Pilot qHTS (AID 504865; active = well fitted curve in the direction sought with a large enough effect; an effect the other way counts as inactive or inconclusive;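 note: rhodamine fluorescence freed from ubiquitin-rhodamine substrate followed over time; top concentration of the series differs between compounds; % is set by controls: 0 for no effect and ±100 for the full control effect; nearly all actives have a fitted effect of over 35% in size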); details: purified USP1/UAF1, Ub-rhodamine cleavage fluorescence; series mostly up to 54.9 µM
How it was run: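 USP1/UAF1 complex (1nM) preincubated with compound 15 min at room temperature, then Ub-Rho substrate (150nM final) added. Fluorescence read kinetically at 480/540 nm, 6 reads every 60 seconds. Buffer: 50mM HEPES pH 7.8, 0.5mM EDTA, 0.1 mg/ml BSA, 1mM TCEP, 0.01% Tween-20.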

[16] = qHTS profiling for inhibitors of Plasmodium falciparum proliferation (AID 504749; active = well fitted curve in the direction sought with a large enough effect; an effect the other way counts as inactive or inconclusive;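 note: 0% = DMSO vehicle and full inhibition = artemisinin control; nearly all actives have a fitted effect of over 60% in size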); details: P. falciparum in erythrocytes, SYBR Green DNA, 72 h
How it was run: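 Three-day growth assay of blood-stage parasites in erythrocytes (0.3% parasitemia, 2.5% hematocrit) at 37 C, 5% CO2, quantified by SYBR Green DNA staining after overnight detergent lysis.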

[17] = measured here: cell count channel max response
[18] = measured here: lipid channel max response
[19] = at 7.69 µM (top of the series) unless noted
[20] = at 12.8 µM (top of the series), parasite line A
[21] = at 12.8 µM (top of the series), parasite line B

3',5'-cyclic-AMP phosphodiesterase 4B (Homo sapiens), sequence (Q07343 whole entry, looked up): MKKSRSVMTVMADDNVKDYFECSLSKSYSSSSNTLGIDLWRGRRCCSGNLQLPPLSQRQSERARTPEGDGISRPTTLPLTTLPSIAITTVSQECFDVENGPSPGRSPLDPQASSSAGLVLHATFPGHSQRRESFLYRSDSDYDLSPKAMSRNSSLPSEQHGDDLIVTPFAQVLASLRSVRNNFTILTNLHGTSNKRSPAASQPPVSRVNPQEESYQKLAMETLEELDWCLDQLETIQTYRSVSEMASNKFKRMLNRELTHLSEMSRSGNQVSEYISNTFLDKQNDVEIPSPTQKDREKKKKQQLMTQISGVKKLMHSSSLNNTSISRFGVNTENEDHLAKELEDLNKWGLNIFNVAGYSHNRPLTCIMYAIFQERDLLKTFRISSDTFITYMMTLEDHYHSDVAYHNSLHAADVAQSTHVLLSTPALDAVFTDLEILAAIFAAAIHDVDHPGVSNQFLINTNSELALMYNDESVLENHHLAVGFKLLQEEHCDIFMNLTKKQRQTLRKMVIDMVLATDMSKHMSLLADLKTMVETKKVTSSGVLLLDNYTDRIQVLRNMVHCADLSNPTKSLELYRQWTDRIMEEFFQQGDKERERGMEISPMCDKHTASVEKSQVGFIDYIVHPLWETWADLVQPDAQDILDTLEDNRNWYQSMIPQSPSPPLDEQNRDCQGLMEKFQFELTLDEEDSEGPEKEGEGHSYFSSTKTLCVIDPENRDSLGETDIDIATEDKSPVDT
Cytochrome P450 3A4 (Homo sapiens), sequence (P08684 whole entry, looked up): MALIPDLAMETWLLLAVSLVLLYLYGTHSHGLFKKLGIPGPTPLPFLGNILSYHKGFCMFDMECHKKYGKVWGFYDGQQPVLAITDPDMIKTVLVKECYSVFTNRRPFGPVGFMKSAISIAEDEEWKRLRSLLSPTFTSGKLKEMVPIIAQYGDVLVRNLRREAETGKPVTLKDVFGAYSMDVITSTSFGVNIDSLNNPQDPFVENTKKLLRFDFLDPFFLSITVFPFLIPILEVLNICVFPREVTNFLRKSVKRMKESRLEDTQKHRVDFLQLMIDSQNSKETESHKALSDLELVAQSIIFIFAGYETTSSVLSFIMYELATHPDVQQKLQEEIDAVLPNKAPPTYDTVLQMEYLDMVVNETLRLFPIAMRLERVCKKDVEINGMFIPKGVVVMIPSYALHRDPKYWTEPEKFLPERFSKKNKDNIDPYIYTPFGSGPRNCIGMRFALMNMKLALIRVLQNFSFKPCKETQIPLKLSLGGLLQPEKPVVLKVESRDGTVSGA
Cytochrome P450 1A2 (Homo sapiens), sequence (P05177 whole entry, looked up): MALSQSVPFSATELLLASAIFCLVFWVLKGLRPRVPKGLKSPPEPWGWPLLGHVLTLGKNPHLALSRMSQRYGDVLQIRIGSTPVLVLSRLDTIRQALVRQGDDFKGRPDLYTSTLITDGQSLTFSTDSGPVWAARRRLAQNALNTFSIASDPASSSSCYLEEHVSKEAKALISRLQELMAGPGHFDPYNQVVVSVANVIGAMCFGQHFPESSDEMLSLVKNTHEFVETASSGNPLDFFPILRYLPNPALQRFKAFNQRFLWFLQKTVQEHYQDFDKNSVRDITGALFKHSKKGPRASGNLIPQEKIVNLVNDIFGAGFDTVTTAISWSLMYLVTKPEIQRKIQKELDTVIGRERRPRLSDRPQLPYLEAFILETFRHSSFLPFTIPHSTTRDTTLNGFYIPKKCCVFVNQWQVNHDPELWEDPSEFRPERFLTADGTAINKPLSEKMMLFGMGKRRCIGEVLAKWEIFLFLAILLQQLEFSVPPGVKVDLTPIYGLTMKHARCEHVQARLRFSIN
Ubiquitin carboxyl-terminal hydrolase 1 (Homo sapiens), sequence (O94782 whole entry, looked up): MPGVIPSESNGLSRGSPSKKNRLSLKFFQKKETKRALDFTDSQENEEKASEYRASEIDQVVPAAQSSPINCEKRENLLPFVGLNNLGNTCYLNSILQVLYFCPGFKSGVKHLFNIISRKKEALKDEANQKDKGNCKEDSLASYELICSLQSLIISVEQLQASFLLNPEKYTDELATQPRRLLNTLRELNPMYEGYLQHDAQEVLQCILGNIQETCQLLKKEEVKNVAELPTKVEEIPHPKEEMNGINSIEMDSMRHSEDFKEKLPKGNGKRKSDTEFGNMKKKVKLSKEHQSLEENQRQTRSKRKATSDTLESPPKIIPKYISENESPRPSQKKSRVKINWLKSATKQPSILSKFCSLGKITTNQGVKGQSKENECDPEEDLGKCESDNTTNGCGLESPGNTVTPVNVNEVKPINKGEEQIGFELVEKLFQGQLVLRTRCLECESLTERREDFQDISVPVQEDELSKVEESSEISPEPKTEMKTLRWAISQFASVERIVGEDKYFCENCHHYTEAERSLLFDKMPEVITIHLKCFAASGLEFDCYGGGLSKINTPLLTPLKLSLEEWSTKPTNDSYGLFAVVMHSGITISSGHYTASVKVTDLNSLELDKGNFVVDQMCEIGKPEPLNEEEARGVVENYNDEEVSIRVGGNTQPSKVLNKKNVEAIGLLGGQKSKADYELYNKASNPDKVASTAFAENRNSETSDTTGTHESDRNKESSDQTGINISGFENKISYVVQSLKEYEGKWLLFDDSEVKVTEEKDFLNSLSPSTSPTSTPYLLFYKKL
Glucocorticoid receptor (Homo sapiens), sequence (P04150 whole entry, looked up, the tested form may be a part): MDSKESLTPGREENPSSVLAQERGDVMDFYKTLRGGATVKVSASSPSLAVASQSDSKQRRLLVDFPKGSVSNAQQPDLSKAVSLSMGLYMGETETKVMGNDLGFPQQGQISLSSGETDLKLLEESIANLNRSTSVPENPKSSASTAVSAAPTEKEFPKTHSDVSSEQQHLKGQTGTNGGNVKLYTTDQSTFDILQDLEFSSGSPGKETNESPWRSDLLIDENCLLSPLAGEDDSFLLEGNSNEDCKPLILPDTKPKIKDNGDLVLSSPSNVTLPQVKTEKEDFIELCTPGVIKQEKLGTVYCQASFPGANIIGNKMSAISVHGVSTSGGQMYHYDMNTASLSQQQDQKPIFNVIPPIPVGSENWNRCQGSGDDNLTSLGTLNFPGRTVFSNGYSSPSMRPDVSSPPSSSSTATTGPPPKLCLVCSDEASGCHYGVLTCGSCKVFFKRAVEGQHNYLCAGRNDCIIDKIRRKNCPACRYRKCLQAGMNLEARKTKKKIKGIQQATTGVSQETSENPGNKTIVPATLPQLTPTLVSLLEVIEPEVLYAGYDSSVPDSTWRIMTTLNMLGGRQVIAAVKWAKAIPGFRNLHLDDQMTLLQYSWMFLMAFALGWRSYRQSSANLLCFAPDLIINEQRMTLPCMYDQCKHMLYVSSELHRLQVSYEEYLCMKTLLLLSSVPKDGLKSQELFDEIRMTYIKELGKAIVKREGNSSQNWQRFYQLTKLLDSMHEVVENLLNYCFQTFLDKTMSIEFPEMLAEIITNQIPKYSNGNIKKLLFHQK
Pyruvate kinase (Leishmania mexicana), sequence (Q27686 2-499 E452W): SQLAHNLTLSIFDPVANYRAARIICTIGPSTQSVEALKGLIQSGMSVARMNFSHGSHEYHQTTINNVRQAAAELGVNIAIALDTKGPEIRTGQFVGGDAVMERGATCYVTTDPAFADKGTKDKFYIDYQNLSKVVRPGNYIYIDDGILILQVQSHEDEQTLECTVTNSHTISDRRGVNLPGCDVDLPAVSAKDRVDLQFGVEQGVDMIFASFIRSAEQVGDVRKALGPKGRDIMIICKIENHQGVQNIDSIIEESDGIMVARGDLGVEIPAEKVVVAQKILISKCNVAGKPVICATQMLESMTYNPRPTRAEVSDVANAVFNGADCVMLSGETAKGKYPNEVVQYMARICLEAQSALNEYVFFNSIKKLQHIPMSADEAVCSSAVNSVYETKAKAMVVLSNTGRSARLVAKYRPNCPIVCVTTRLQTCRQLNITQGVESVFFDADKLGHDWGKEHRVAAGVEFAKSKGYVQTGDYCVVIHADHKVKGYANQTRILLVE
Guanine nucleotide-binding protein G(i) subunit alpha-1 (Homo sapiens), sequence (P63096 whole entry, looked up): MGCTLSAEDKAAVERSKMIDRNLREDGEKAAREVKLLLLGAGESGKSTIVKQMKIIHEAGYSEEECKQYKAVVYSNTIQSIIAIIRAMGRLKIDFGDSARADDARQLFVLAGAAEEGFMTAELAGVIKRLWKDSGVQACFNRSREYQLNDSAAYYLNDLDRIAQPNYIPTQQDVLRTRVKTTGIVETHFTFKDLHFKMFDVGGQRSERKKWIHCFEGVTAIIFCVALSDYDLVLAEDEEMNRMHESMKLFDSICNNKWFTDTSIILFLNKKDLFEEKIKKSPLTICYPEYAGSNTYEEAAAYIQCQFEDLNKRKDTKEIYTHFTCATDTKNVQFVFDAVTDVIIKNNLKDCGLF
Alpha-galactosidase A (Homo sapiens), sequence (P06280 whole entry, looked up): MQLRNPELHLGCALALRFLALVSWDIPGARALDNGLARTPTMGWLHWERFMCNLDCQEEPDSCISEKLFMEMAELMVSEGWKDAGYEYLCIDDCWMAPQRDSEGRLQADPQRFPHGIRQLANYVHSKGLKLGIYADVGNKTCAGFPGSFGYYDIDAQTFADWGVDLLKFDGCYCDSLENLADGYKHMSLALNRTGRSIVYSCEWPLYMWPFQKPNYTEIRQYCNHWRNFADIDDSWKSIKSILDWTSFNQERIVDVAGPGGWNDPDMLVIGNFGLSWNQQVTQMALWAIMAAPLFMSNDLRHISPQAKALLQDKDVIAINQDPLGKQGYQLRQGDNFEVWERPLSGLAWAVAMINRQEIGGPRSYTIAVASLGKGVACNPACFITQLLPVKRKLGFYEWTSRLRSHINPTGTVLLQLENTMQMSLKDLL

N[C@H](C(=O)N[C@@H]1C(=O)N2C(C(=O)O)=C(Cl)CS[C@@H]12)c1ccccc1
-2.76% and 11.1%: max response [14, 17]
-3.03% and 9.1%: max response [14, 18]
inactive: activity change, negative = inhibition ([1]; at 17.2 µM (top of the series)) 6.26% and -9.38% | activity change, negative = inhibition ([1]; at 38 µM (top of the series)) -4.53% | Potency [2] | activity change, negative = inhibition ([3]; at 17.2 µM (top of the series)) -10.5% and 0.734% | activity change, negative = inhibition ([3]; at 38 µM (top of the series)) 5.52% | activity, negative = inhibition ([4]; at 17.2 µM (top of the series)) -10.4% and 2.37% | activity, negative = inhibition ([4]; at 38 µM (top of the series)) 22.7% | Potency [5] > 46 µM and > 20.6 µM | Potency [6] > 46 µM and > 20.6 µM | Potency [7] | Potency [8] | Potency [9] | Potency [10] | outcome [11] | outcome [12] | outcome [13] | activity change, negative = inhibition [14] -0.721% and -1.78% | Potency [15]

CC(=O)OCC1=C(C(=O)O)N2C(=O)[C@@H](NC(=O)CSc3ccncc3)[C@@H]2SC1
inactive: activity change, negative = inhibition ([1]; at 17.2 µM (top of the series)) 9.51% | activity change, negative = inhibition ([1]; at 38 µM (top of the series)) 11% | Potency [2] | activity change, negative = inhibition ([3]; at 17.2 µM (top of the series)) 7.12% | activity change, negative = inhibition ([3]; at 38 µM (top of the series)) 4.33% | activity, negative = inhibition ([4]; at 17.2 µM (top of the series)) 8.61% | activity, negative = inhibition ([4]; at 38 µM (top of the series)) -9.45% | Potency [5] > 46 µM and > 20.6 µM | Potency [6] > 46 µM and > 20.6 µM | Potency [7] | Potency [8] | Potency [9] | Potency [10] | outcome [11] | outcome [12] | outcome [13] | activity change, negative = inhibition [14] -4.27% | activity, negative = inhibition ([16]; at 28.7 µM (top of the series), parasite line A) -4.5% | activity, negative = inhibition ([16]; at 28.7 µM (top of the series), parasite line B) -4.99%
-7.14%: max response [14, 17]
-13.2%: max response [14, 18]

O=C(O)/C=C\c1ccc(O)c(O)c1
-2.45%: max response [14, 18]
inactive: activity change, negative = inhibition ([1]; at 17.2 µM (top of the series)) -12.5% | activity change, negative = inhibition ([1]; at 38 µM (top of the series)) -5.91% | Potency [2] | activity change, negative = inhibition [3, 19] -7.46% [at 38 µM] | activity, negative = inhibition ([4]; at 17.2 µM (top of the series)) 3.52% | activity, negative = inhibition ([4]; at 38 µM (top of the series)) 10.1% | Potency [5] > 46 µM and > 20.6 µM | Potency [6] > 46 µM and > 20.6 µM | Potency [7] | Potency [8] | activity change, negative = inhibition [14] -3.56% | Potency [15]
-1.26%: max response [14, 17]

COc1ccccc1OC[C@H](O)COC(N)=O
inactive: activity change, negative = inhibition [1, 19] -6.22% [at 17.2 µM] | activity change, negative = inhibition [3, 19] -5.33% [at 17.2 µM] | activity, negative = inhibition [4, 19] 10.4% [at 17.2 µM] | Potency [5] > 20.6 µM | Potency [6] > 20.6 µM | Potency [7] | Potency [8] | activity change, negative = inhibition [14] 1.49% | Potency [15] | activity, negative = inhibition [16, 20] 3.95% | activity, negative = inhibition [16, 21] 18.1%
-1.12%: max response [14, 17]
active: Potency [2] 10 µM
2.55%: max response [14, 18]

C[C@]12CCC3c4ccc(O)cc4CCC3[C@@H]1CCC2=O (some centres undefined)
-7.49%: max response [14, 17]
-8.59%: max response [14, 18]
inactive: activity change, negative = inhibition ([1]; at 17.2 µM (top of the series)) 0.112% | activity change, negative = inhibition ([1]; at 38 µM (top of the series)) -3.57% | activity change, negative = inhibition ([3]; at 17.2 µM (top of the series)) -16.8% | activity change, negative = inhibition ([3]; at 38 µM (top of the series)) -2.29% | activity, negative = inhibition ([4]; at 17.2 µM (top of the series)) -9.06% | activity, negative = inhibition ([4]; at 38 µM (top of the series)) -20.6% | Potency [7] | Potency [8] | activity change, negative = inhibition [14] -0.972%

CC1(C)O[C@@H]2C[C@H]3[C@H]4C[C@H](F)C5=CC(=O)C=C[C@@]5(C)[C@@H]4[C@H](O)C[C@]3(C)[C@]2(C(=O)CO)O1
-28.6%: max response [14, 18]
-24%: max response [14, 17]
active: Potency [5] 0.00395 µM | Potency [6] 0.00485 µM
inactive: activity change, negative = inhibition [1, 19] 21.4% [at 17.2 µM] | Potency [2] | activity change, negative = inhibition [3, 19] -5.12% [at 17.2 µM] | activity, negative = inhibition [4, 19] -5.69% [at 17.2 µM] | Potency [8] | Potency [10] | activity change, negative = inhibition [14] -4.94% | Potency [15] | activity, negative = inhibition [16, 20] -1.94% | activity, negative = inhibition [16, 21] 13.2%
